This is a sample that favours compounds with a hit; in the whole collection about 4.7% have one here.
EBI2 block: EBI2 (human) antagonism; P32249; EBI2 beta-arrestin recruitment, luminescence, 7a,25-OHC stimulated; inhibition, % at 5 µM; 360,000 tested, 0.81% active; AID 651636; in the data active = inhibition above about 38%;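 also: enzyme fragment complementation signal reports receptor beta-arrestin coupling in cells; 0% = agonist plus DMSO wells and 100% = wells without agonist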
Target sequence (P32249 whole entry, looked up, the tested form may be a part): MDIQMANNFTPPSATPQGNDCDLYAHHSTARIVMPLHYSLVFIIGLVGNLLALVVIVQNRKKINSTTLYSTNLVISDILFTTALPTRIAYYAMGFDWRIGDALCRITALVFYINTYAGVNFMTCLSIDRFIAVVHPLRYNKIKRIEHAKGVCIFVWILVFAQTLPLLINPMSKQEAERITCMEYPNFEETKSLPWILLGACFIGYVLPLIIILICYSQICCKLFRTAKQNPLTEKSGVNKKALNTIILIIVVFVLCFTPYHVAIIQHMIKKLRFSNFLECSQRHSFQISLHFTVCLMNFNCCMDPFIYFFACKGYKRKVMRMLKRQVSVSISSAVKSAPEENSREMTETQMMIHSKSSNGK
SKKanGAS inh: SKKanGAS growth inhibition; S. pyogenes SKKanGAS, kanamycin growth, BacTiter-Glo, 6 h; 300,000 tested, 1.3% active; inhibition, % at 7.5 µM; AID 1662;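 active = mean replicate score, as percent of positive control median, at least 50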;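 also: strain carries kanamycin resistance gene driven by streptokinase promoter and grows in 40 µg/ml kanamycin; loss of luminescence reflects streptokinase promoter inhibition or plain growth inhibition; 0% = median of DMSO wells and 100% = positive control at its reference dose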
PfHsp90 yeast 2: inhibits growth of yeast expressing Plasmodium falciparum Hsp90 | S. cerevisiae expressing PfHsp90, BacTiter-Glo ATP, 48 h; yeast lacking PDR1 and PDR3 efflux regulators | 310,000 tested, 0.32% active | inhibition, % at 9.4 µM | AID 504621;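 active = every replicate shows inhibition above about 80%, whatever the replicate mean, limit read from the data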;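 also: 0% = DMSO neutral controls and 100% = 20 µM radicicol positive controls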
tim23-1 inh: growth inhibitors of tim23-1 mutant yeast. inhibition, % at 20 µM. AID 463212. S. cerevisiae tim23-1 growth, BacTiter-Glo luminescence, 24 h. 330,000 tested, 1.3% active;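 active = growth inhibition of the mutant yeast at or above 50%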;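 also: temperature-sensitive mutant grown at 25 °C; plate controls were DMSO-treated mutant yeast for no effect and medium wells lacking yeast for full effect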
TIM10 inh: growth inhibitors of TIM10 yeast strain | AID 463195 | S. cerevisiae TIM10 strain growth, BacTiter-Glo luminescence, 24 h | inhibition, % at 10 µM | 330,000 tested, 1.4% active;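 active = inhibition of 40% or more at the single tested concentration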;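 also: wild-type TIM10 isogenic control strain grown at permissive 25 °C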
tim10-1 inh: growth inhibitors of tim10-1 mutant yeast; S. cerevisiae tim10-1 ts strain growth, BacTiter-Glo, 24 h; inhibition, % at 20 µM; 330,000 tested, 2.2% active; AID 463190;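 active = inhibition of at least 40%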;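 also: mutant grown at 25 °C; 0% = DMSO wells with yeast and 100% = wells holding no yeast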
tim10-1 conf: tim10-1 yeast growth inhibition, confirmed; shares compounds with tim10-1 inh; S. cerevisiae tim10-1 ts strain growth, BacTiter-Glo, 24 h; inhibition, % at 20 µM; 7,400 tested, 56% active; AID 463213;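 active = inhibition of yeast growth at or above a set limit in either of two repeat tests at 20 µM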;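 also: tim10-1 mutant grown at permissive 25 °C to find synthetic lethal compounds; 0% = DMSO yeast wells and 100% = medium wells without yeast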
Numbers without * were called inactive; · = no result given.

SMILES	EBI2 block	SKKanGAS inh	PfHsp90 yeast 2	tim23-1 inh	TIM10 inh	tim10-1 inh	tim10-1 conf
Cn1ncc(Cl)c1C(=O)Nc1cc(C(F)(F)F)ccc1F	-1	1	·	4	-3	47*	10
O=C(OCc1nnc(-c2ccccc2)o1)c1ccco1	-13	1	-8	-11	15	41*	12
CCOC(=O)c1cc(-c2ccccc2)nc2c(O)cccc12	-1	·	-5	·	·	·	·
Cc1[nH]n(-c2ccccc2)c(=O)c1C(c1ccccc1[N+](=O)[O-])C(C#N)C#N (centres undefined)	11	14	-10	43	31	44*	33*
CC(C)C(=O)N1CCN(c2ccccc2NC(=O)c2ccc([N+](=O)[O-])o2)CC1	14	3	23	45	35	59*	56*
O=C(/C=C/C=C/c1ccccc1)CC1(O)C(=O)N(CCc2ccccc2)c2ccccc21 (centres undefined)	13	24	·	41	27	45*	52*
COc1ccc(Br)c(-c2nnc(CS(=O)(=O)c3ccccc3)o2)c1	-14	-3	2	48	24	46*	39*
Cc1ccc2c(c1)CCCN2C(=O)c1cc2ccccc2oc1=O	-3	0	9	49	24	43*	44*
O=S(=O)(NCc1ccc(F)cc1)c1ccc2c(c1)OCCO2	-9	-3	·	37	28	53*	37*
O=C(Nc1cccc(C(=O)N2CCN(c3cccc(Cl)c3)CC2)c1)c1ccccc1	7	9	·	31	36	48*	37*
c1csc(-c2nc3ccccn3c2NC2CCCCC2)c1	-14	1	3	27	31	48*	33*
COc1ccc(S(=O)(=O)N(C)C)cc1NC(=O)COC(=O)Cn1cnc2ccccc2c1=O	-6	·	1	-13	-1	-12	·
COc1ccc(C2(CNC(=O)c3ccc(OC)c([N+](=O)[O-])c3)CCCCC2)cc1OC	10	6	3	26	-3	8	·
CCOC(=O)c1ccc(NC(=O)c2ccccc2N(C)S(=O)(=O)c2ccccc2)cc1	13	-4	-23	33	5	13	·
O=C(Nc1cc2nn(-c3ccccc3)nc2cc1Cl)c1ccco1	9	-5	-4	-9	-2	-2	·
COc1ccccc1-c1cc(C(F)(F)F)nc(S(=O)(=O)CCCC(=O)Nc2cccnc2Cl)n1	2	·	-29	·	·	·	·
CCc1cccc(CC)c1NC(=S)NCc1nc2ccccc2[nH]1	6	-15	8	19	1	9	·
Cc1ccc(OCC(=O)NNC(=O)c2ccc(NC(=O)C3CC3)cc2)c(C)c1	-3	4	-29	4	8	10	·
COC(=O)C[C@H]1CC[C@@H](NS(=O)(=O)c2ccc(C)cc2)[C@@H](CO)O1	0	·	·	·	·	·	·
Cc1cccc(NC(=S)NC(=O)C2CC2)c1	3	2	-13	37	16	22	·
N#Cc1ccc(OCC(=O)NNC(=S)NC(=O)C2CC2)cc1	-5	·	-21	9	-1	8	·
Cc1cc(NS(=O)(=O)c2ccc(C3CCCCC3)cc2)no1	1	15	-134	35	13	41*	20
O=C(O)c1ccc(CSc2nc3ccc(N4C(=O)C5C6C=CC(C6)C5C4=O)cc3s2)cc1 (centres undefined)	-8	20	-2	24	22	52*	29
Cc1cc(C)cc(NS(=O)(=O)c2c(C(=O)N3CCOCC3)c(C)n(C)c2C)c1	-4	-6	10	-10	9	5	·
COc1ccccc1NC=C1C(=O)OC2(CCCCC2)OC1=O	-5	-6	·	22	17	40*	22
SMILES	EBI2 block	SKKanGAS inh	PfHsp90 yeast 2	tim23-1 inh	TIM10 inh	tim10-1 inh	tim10-1 conf
O=C(Nc1ccc(CN2CCOCC2)cc1)c1ccc(Br)o1	3	0	0	19	8	-6	·
O=C(O)/C=C/C(=O)Nc1ccc(OC(F)(F)F)cc1	3	-4	10	3	-7	9	·
COc1ccc(-c2csc(N3CCN(S(=O)(=O)c4ccc5c(c4)NC(=O)CO5)CC3)n2)cc1	-1	8	-30	-10	-48	34	·
O=S(=O)(C/C(=C/CO)S(=O)(=O)c1ccccc1)c1ccccc1	-47	3	-32	26	18	44*	19
COC(=O)[C@@]12C[C@@H](CC(=O)NCc3ccc(C)o3)C(=O)N(Cc3ccccc3)C1=CCC(C)(C)C2	6	·	·	·	·	·	·
Cn1cccc1C(=O)NC(=O)COC(=O)c1ccc(S(C)(=O)=O)c([N+](=O)[O-])c1	-6	·	-5	40	35	41*	33*
O=C(NNC(=S)NC(=O)C12CC3CC(CC(C3)C1)C2)c1ccncc1	6	108*	62	11	26	60*	-16
Cc1ccc(SC2=C(Sc3ccc(C)cc3)C(=O)c3ccccc3C2=O)cc1	14	33	-9	33	24	43*	24
COc1ccc(C(=O)CC(CC(=O)c2ccc(OC)cc2)C(=O)O)cc1	1	8	9	15	0	6	·
CCOC(=O)c1cn[nH]c1NC(=S)Nc1ccc(Cl)cc1	-1	44	·	20	40	41*	-27
CN(Cc1ccccc1)c1nc2nonc2nc1N1CCCC(CN2CCCC2=O)C1 (centres undefined)	-7	7	-12	8	10	18	·
C=CCc1cccc(/C=N/NC(=O)CNc2ccccc2)c1O	27	22	11	11	5	24	·
Cc1cccc(CNC(=O)c2ccc(NC(=O)C3=CSCCO3)cc2)c1	1	1	-10	43	16	50*	21
O=[N+]([O-])c1ccc(Nc2cccc(F)c2)nc1	5	20	-3	22	15	20	·
CC(C)(C)OC(=O)NCCCCCNC(=O)c1[nH]cnc1C(=O)Nc1cc(Br)ccc1F	-31	·	·	·	·	·	·
O=C(CN1CCCCCC1)N/N=C/c1cccc(Cl)c1Cl	26	-4	-23	9	-4	5	·
CC(C)Oc1ccc(S(=O)(=O)N2CCOCC2)cc1NC(=O)c1ccc(Cl)c(S(=O)(=O)N2CCOCC2)c1	0	·	·	·	·	·	·
FC(F)(F)c1cnc(Sc2nc3nccc(-c4ccc(Cl)cc4)n3n2)c(Cl)c1	12	-8	-7	36	37	41*	3
CC(N)(C(=O)O)c1cccc(OCc2cccc(Cl)c2)c1 (centres undefined)	-1	-20	-22	4	1	1	·
N#CC1=C(N)OC2=C(C(=O)CC(c3ccccc3)C2)C1c1ccc2c(c1)OCO2 (centres undefined)	6	2	26	32	19	32	·
CC(C)COC(=O)N(C)C[C@H]1OCc2cn(nn2)CCCC(=O)N([C@H](C)CO)C[C@@H]1C	-12	·	·	·	·	·	·
CCC(=O)Nc1nc2c(OC)ccc(OC)c2s1	-12	-14	-9	24	16	25	·
O=C(NCCCNC(=O)c1ccc(-c2cccc(Cl)c2)o1)c1cnccn1	-11	-9	-8	21	-7	16	·
